About 83,000 compounds went through this panel and 20% of them were active in at least one assay; those are over-represented in the sample as a whole.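 How to read the values: 0–100, growth inhibition (40 = 60% inhibited); 0, no net growth; -100 to 0, cell death (-40 = 40% of starting cells died; -100 = all dead).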 A number with no mark means an inactive call. Calls of active or inactive are those of the source. How the source made its calls: active means growth percent below 10; inactive means the rest.
system: MDA-MB-468 breast; experiment: NCI-60 one-dose screen, 48 h (100 = growth as untreated, 0 = no growth, -100 = all killed); settings: 10 µM unless noted

Structure (SMILES) | growth
CCCCCN1C=C/C(=C\C(=O)N(C)c2cccc3ccccc23)c2ccccc21 | 70.9%
Cc1ccc(C2CC(c3cccc(Nc4ccncc4)c3)=NN2c2ccc(Cl)cc2)cc1 (stereo not drawn) | -71% (active)
CCC1=C[C@H]2CN(CCc3c([nH]c4ccccc34)[C@@](C(=O)OC)(c3cc4c(cc3OC)N(C)[C@H]3[C@@](O)(C(=O)OC)[C@H](OC(C)=O)[C@]5(CC)[C@@H]6C[C@@H]6CN6CC[C@]43[C@@H]65)C2)C1 | 7.4% (active)
COc1cc(-c2c(C#N)c(-c3cccs3)nc3c2c(-c2ccccc2)nn3-c2ccccc2)ccc1O | 95.4%
NC(N)=N/N=C/c1cccc(Br)c1 | 87%
COc1ccc2c3c(ccc2c1)C(=O)/C(=C\O)CC3 | 111%
COc1ccc(/C=C2/CN(C(=O)c3ccc(C)cc3)C/C(=C\c3ccc(OC)cc3)C2=O)cc1 | 74.1%
CC(C)C(=O)Nc1n[nH]c2cc(-c3cccc(NS(=O)(=O)C4CC4)c3)ccc12 | 21.6%
Cc1ncc(C#N)c(N)n1 | 89.3%
C=C1C(=O)O[C@H]2[C@H]1CC/C(COC(=O)NCc1c[nH]c3ccc(F)cc13)=C\CC[C@@]1(C)O[C@@H]21 | -58.1% (active)
O=c1[nH]c2c(ccc3cnccc32)c2c1CCC2 | -60.5% (active)
c1ccc2[nH]c(-c3cc(-c4ccc5c(c4)OCO5)n[nH]3)nc2c1 | 51.2%
CCN1CCN(c2ccc(Nc3cc(-c4cccnc4Nc4c(Cl)c(OC)cc(OC)c4Cl)ncn3)cc2)CC1 | 89.6%

Reference: PubChem BioAssay (NCI)
